# Data reported in PubChem BioAssay AID720697 (Broad Institute, 2013).
# Entries with a potency or affinity are not part of this list. Results filed as inconclusive are left out. A number with no mark means an inactive call. Active and inactive are the calls of the source.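 The calls were made as follows: active = signal loss with fitted half-maximal concentration at or below twice the top valid tested dose in every test run; inconclusive = runs disagree, flat 30 to 70% signal loss, or poor fit; inactive = all runs flat, opposite direction, or potency beyond limit.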
# Experiment: HEK293T cytotoxicity, dose response, cytotoxicity control for miR-122 modulator project, cell-based, inhibitor set, cherry-pick, set 2 (AID 720697);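 also: 0% = median of neutral control wells and -100% = MG132 positive control wells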
# Details: HEK293T viability, CellTiter-Glo luminescence, 48 h; series mostly up to 26 µM
Structure (SMILES),outcome,"activity change, negative = cytotoxicity"
C[C@@H]1CN([C@@H](C)CO)C(=O)c2cccc(NC(=O)c3ccc(-c4nccs4)cc3)c2O[C@H]1CN(C)Cc1ccc2c(c1)OCO2,inactive,
COC(=O)C[C@H]1CC[C@@H]2[C@@H](COc3ccc(NC(=O)c4ccc(F)c(F)c4)cc3C(=O)N2C)O1,inactive,
O=C(c1cccnc1)N1C[C@H]2[C@@H](c3ccccc31)[C@H](CO)N2C(=O)Nc1ccccc1,inactive,
CCC(=O)N1[C@H](CN(CC)C(=O)c2ccccc2)[C@@H](c2ccccc2)[C@@H]1CO,inactive,
CN1CCN(C(=O)C[C@H]2CC[C@@H]3[C@H](COc4ccc(NC(=O)c5cccs5)cc4C(=O)N3C)O2)CC1,inactive,
CCCC(=O)Nc1ccc2c(c1)C(=O)N(C)[C@H]1CC[C@H](CC(=O)NCCN3CCCCC3)O[C@@H]1CO2,inactive,
CC(C)C(=O)Nc1ccc2c(c1)C(=O)N(C)[C@@H]1CC[C@@H](CC(=O)NCC3CC3)O[C@H]1CO2,inactive,
CC(=O)Nc1ccc2c(c1)C(=O)N(C)[C@H]1CC[C@H](CC(=O)Nc3ccccc3Cl)O[C@@H]1CO2,inactive,
CN(C[C@H]1[C@H](c2ccccc2)[C@@H](CO)N1CC1CC1)C(=O)c1cccc(F)c1,inactive,
CNC(=O)C[C@H]1CC[C@@H]2[C@H](COc3ccc(NC(=O)c4ccc(OC)cc4)cc3C(=O)N2C)O1,inactive,
CNC(=O)C[C@H]1CC[C@@H]2[C@H](COc3ccc(NC(=O)NC(C)C)cc3C(=O)N2C)O1,inactive,
COc1ccc(CCNC(=O)c2c(C)cc(=O)oc2C)cc1OC,inactive,
CC(C)CC#Cc1ccc([C@H]2[C@@H](CO)N3CCCCN(S(=O)(=O)Cc4ccccc4)C[C@H]23)cc1,inactive,
O=C(Nc1ccc(F)cc1)N1C[C@@H]2[C@H](c3ccccc31)[C@H](CO)N2C(=O)Cc1ccccc1,inactive,
CO[C@@H]1CN(C)C(=O)c2ccc(NS(C)(=O)=O)cc2OC[C@H](C)N(C(=O)CN(C)C)C[C@@H]1C,inactive,
CCC(=O)NC[C@H]1[C@H](c2ccc(C3=CCCC3)cc2)[C@H](CO)N1C(C)=O,inactive,
CN1C(=O)c2cc(NC(=O)c3ccc(C(F)(F)F)cc3)ccc2OC[C@@H]2O[C@H](CC(=O)NC3Cc4ccccc4C3)CC[C@H]21,inactive,
CN1C(=O)c2cc(NS(=O)(=O)c3ccc(Cl)cc3)ccc2OC[C@H]2O[C@H](CC(=O)N3CCc4ccccc4C3)CC[C@@H]21,inactive,
COCCNC(=O)C[C@@H]1CC[C@@H]2[C@H](COc3ccc(NS(=O)(=O)c4ccc(Cl)cc4)cc3C(=O)N2C)O1,inactive,
CCCNC(=O)N1[C@H](CO)[C@H](c2ccc(-c3ccccc3)cc2)[C@@H]1CNC(C)=O,inactive,

Structure (SMILES),outcome,"activity change, negative = cytotoxicity"
COC(=O)C[C@@H]1CC[C@@H]2[C@H](COc3ccc(NC(=O)c4cc(F)cc(F)c4)cc3C(=O)N2C)O1,inactive,
CCCNC(=O)C[C@@H]1CC[C@@H]2[C@@H](COc3ccc(NS(=O)(=O)c4ccccc4C)cc3C(=O)N2C)O1,inactive,
C[C@@H]1CN([C@@H](C)CO)S(=O)(=O)c2ccc(C3=CCCCC3)cc2O[C@@H]1CN(C)C(=O)Cc1ccncc1,inactive,
Fc1ccccc1-c1nc(-c2ccncc2)no1,,-1.62% [at 6 µM]
CCCC(=O)Nc1ccc2c(c1)C(=O)N(C)[C@@H]1CC[C@H](CC(=O)NCc3cccc(F)c3)O[C@H]1CO2,inactive,
Cc1cccc(NC(=O)C[C@H]2CC[C@H]3[C@@H](COc4ccc(NC(=O)NC(C)C)cc4C(=O)N3C)O2)c1,inactive,
COc1ccc(CNC(=O)C[C@H]2CC[C@H]3[C@H](COc4ccc(NC(=O)C(C)C)cc4C(=O)N3C)O2)cc1,inactive,
COc1cccc(-c2ccc3c(c2)O[C@H](CN(C)C(=O)C2CCOCC2)[C@H](C)CN([C@H](C)CO)S3(=O)=O)c1,inactive,
COc1cccc(COc2cc3ccccc3nc2C)c1,inactive,
Cc1ccc(NCC(=O)c2ccccc2)cc1Cl,inactive,
O=C(Nc1ccc(Cl)cc1)N1C[C@H]2[C@@H](c3ccccc31)[C@H](CO)N2CC1CCCCC1,inactive,
Cc1nn(C)cc1NC(=O)C[C@@H]1CC[C@@H]2[C@H](COc3ccc(NC(=O)Nc4cccc(Cl)c4)cc3C(=O)N2C)O1,inactive,
C[C@@H]1CN([C@H](C)CO)S(=O)(=O)c2ccc(-c3ccccc3)cc2O[C@@H]1CN(C)C(=O)c1ccc2c(c1)OCO2,inactive,
C[C@@H]1CN([C@@H](C)CO)S(=O)(=O)c2ccc(C#CC3CC3)cc2O[C@@H]1CN(C)C(=O)c1cccc(F)c1,inactive,
COCC(=O)N(C)C[C@H]1Oc2cc(-c3ccccc3F)ccc2S(=O)(=O)N([C@@H](C)CO)C[C@@H]1C,inactive,
Cc1nnc(NC(=O)CSc2nc(C(C)C)nc3sc(C)c(C)c23)s1,inactive,
CNC[C@@H]1Oc2cc(C#Cc3cccc(OC)c3)ccc2S(=O)(=O)N([C@@H](C)CO)C[C@@H]1C,inactive,
O=C(CN1CCOCC1)NC[C@@H]1N[C@@H](CO)[C@@H]1c1ccc(-c2ccccc2)cc1,inactive,
CCC(=O)N1C[C@H]2[C@@H](c3ccccc31)[C@H](CO)N2C(=O)Nc1ccccc1F,inactive,
